Results from PubChem BioAssay (EPA / NIEHS).
Calls of active or inactive are those of the source. The calls were made as follows: active = hit-call score of the fitted dose curve at least 0.9, where 1 is the maximum; inactive = score below 0.9.

Legend:
Conditions in all cases: mRNA level, 48 h; actives raise or lower the signal
[1] = read-out: Potassium channel subfamily K member 1 (KCNK1), KCNK1 (gene 3775); experiment: LTEA_HepaRG_KCNK1: Life Technologies and Expression Analysis (LTEA) Assay for Potassium channel subfamily K member 1 (KCNK1) using HepaRG (AID 2283511)
Method in brief: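 KCNK1 transcript measured by TaqMan qRT-PCR against three housekeeping genes, after HepaRG cells were treated 48 h with eight half-log concentrations (top 100 uM, 0.5% DMSO). Curves fitted bidirectionally relative to vehicle.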

[2] = read-out: Keratin 19 (KRT19), KRT19 (gene 3880); experiment: LTEA_HepaRG_KRT19: Life Technologies and Expression Analysis (LTEA) Assay for Keratin 19 (KRT19) using HepaRG (AID 2283512)
Method in brief: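 KRT19 transcript levels, measured by Fluidigm qRT-PCR against three housekeeping genes, are fitted for gain or loss of signal relative to DMSO. Human HepaRG cells receive test chemicals (top 100 uM, half-log steps, 0.5% DMSO) for 48 hours.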

[3] = read-out: JUN Transcription Factor, JUN (gene 3725); experiment: LTEA_HepaRG_JUN: Life Technologies and Expression Analysis (LTEA) Assay for JUN Transcription Factor using HepaRG (AID 2283513)
Method in brief: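 Read-out is JUN transcript level by TaqMan qRT-PCR, normalized to ACTB, GAPDH and POLR2A, after 48 h chemical treatment of HepaRG cells. Concentration-response spanned eight half-log points up to 100 uM in 0.5% DMSO.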

[4] = read-out: Lipase C (LIPC), LIPC (gene 3990); experiment: LTEA_HepaRG_LIPC: Life Technologies and Expression Analysis (LTEA) Assay for Lipase C (LIPC) using HepaRG (AID 2283514)
Method in brief: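 LIPC expression was quantified by qRT-PCR against three housekeeping genes (ACTB, GAPDH, POLR2A). Differentiated human HepaRG cells received eight half-log doses (top 100 uM, 0.5% DMSO) in duplicate for 48 h; fitting bidirectional relative to DMSO.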

[5] = read-out: Lipoprotein lipase (LPL), LPL (gene 4023); experiment: LTEA_HepaRG_LPL: Life Technologies and Expression Analysis (LTEA) Assay for Lipoprotein lipase (LPL) using HepaRG (AID 2283515)
Method in brief: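 LPL transcript levels quantified by TaqMan qRT-PCR against three housekeeping genes after 48 h chemical treatment of HepaRG cells. Eight-point half-log series from 100 uM in 0.5% DMSO, tested in duplicate; bidirectional fitting versus vehicle.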

[6] = read-out: MicroRNA 122 (MIR122), gene 406906; experiment: LTEA_HepaRG_MIR122: Life Technologies and Expression Analysis (LTEA) Assay for MicroRNA 122 (MIR122) using HepaRG (AID 2283516); also: the transcript read is the microRNA miR-122
Method in brief: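 Human liver HepaRG cultures receive test chemicals for 48 h at eight half-log concentrations from 100 uM. Expression is quantified by qRT-PCR with ACTB/GAPDH/POLR2A normalization and fitted bidirectionally against 0.5% DMSO.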

[7] = read-out: matrix metalloproteinase-10 (MMP10), MMP10 (gene 4319); experiment: LTEA_HepaRG_MMP10: Life Technologies and Expression Analysis (LTEA) Assay for matrix metalloproteinase-10 (MMP10) using HepaRG (AID 2283517)
Method in brief: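 Expression measured by TaqMan qRT-PCR with ACTB/GAPDH/POLR2A normalisation after 48 h chemical exposure of HepaRG cells. Eight half-log concentrations, top 100 uM, 0.5% DMSO vehicle, duplicates; gain or loss fitted against vehicle.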

MYC, MYC (gene 4609) = experiment: LTEA_HepaRG_MYC: Life Technologies and Expression Analysis (LTEA) Assay for MYC using HepaRG (AID 2283518)
Method in brief: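 HepaRG, ~100,000 cells/well, collagen I; 48 h plating; serum-free induction medium; 48 h dosing, duplicate, 100 uM top, half-log, 0.5% DMSO; total RNA → qRT-PCR MYC; gain/loss fit vs DMSO.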

[8] = read-out: matrix metalloproteinase-3 (MMP3), MMP3 (gene 4314); experiment: LTEA_HepaRG_MMP3: Life Technologies and Expression Analysis (LTEA) Assay for matrix metalloproteinase-3 (MMP3) using HepaRG (AID 2283519)
Method in brief: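 Fluidigm-based TaqMan qRT-PCR, normalized to ACTB, GAPDH and POLR2A and fitted bidirectionally versus 0.5% DMSO, measured transcript levels. Treatment: duplicate 48 h exposures of HepaRG cells, ~100,000/well, to eight half-log concentrations topping at 100 uM.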

[9] = read-out: Paternally Expressed 10 (PEG10), PEG10 (gene 23089); experiment: LTEA_HepaRG_PEG10: Life Technologies and Expression Analysis (LTEA) Assay for Paternally Expressed 10 (PEG10) using HepaRG (AID 2283520);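 as to AC50: PEG10 transcript by qRT-PCR normalised to ACTB GAPDH and POLR2A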
Method in brief: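 Human HepaRG cultures are dosed for 48 h across an eight-point half-log series starting at 100 uM, with 0.5% DMSO as vehicle and baseline. Gain or loss of PEG10 transcript is measured by qRT-PCR and fitted in both directions.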

[10] = read-out: Nuclear factor NF-kappa-B p105 subunit (Homo sapiens) (UniProt P19838); experiment: LTEA_HepaRG_NFKB1: Life Technologies and Expression Analysis (LTEA) Assay for Nuclear Factor Kappa B Subunit 1 (NFKB1) using HepaRG (AID 2283521)
Method in brief: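 HepaRG, 48 h exposure; 8-pt half-log series from 100 uM in 0.5% DMSO; duplicates. Readout: NFKB1 mRNA by qRT-PCR (Fluidigm arrays), housekeeping-normalized. Gain/loss fit vs DMSO baseline.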

[11] = read-out: Protein phosphatase 2A (PPP2R4), PTPA (gene 5524); experiment: LTEA_HepaRG_PPP2R4: Life Technologies and Expression Analysis (LTEA) Assay for Protein phosphatase 2A (PPP2R4) using HepaRG (AID 2283522)
Method in brief: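 Cells were plated, cultured 48 h, switched to serum-free induction medium, then dosed for 48 h (8 points, max 100 uM, 0.5% DMSO). RNA was isolated and PPP2R4 expression measured by TaqMan qRT-PCR.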

[12] = read-out: Phosphatase and tensin (PTEN), PTEN (gene 5728); experiment: LTEA_HepaRG_PTEN: Life Technologies and Expression Analysis (LTEA) Assay for Phosphatase and tensin (PTEN) using HepaRG (AID 2283523)
Method in brief: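 Read-out: TaqMan qRT-PCR of PTEN transcript, normalized to three housekeeping genes, fitted in both directions against 0.5% DMSO. Differentiated human HepaRG cultures received chemicals for 48 h, eight-point half-log series topping at 100 uM.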

[13] = read-out: solute carrier (SLC22A1), SLC22A1 (gene 6580); experiment: LTEA_HepaRG_SLC22A1: Life Technologies and Expression Analysis (LTEA) Assay for solute carrier (SLC22A1) using HepaRG (AID 2283524);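 as to AC50: differentiated human HepaRG liver cells in serum-free induction medium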
Method in brief: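 Transcript level of SLC22A1 quantified by qRT-PCR (normalized to three housekeeping genes) after 48 h chemical exposure of HepaRG cells, eight concentrations up to 100 µM, half-log steps, 0.5% DMSO vehicle. Gain or loss relative to DMSO fitted bidirectionally.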

[14] = read-out: Pyruvate Dehydrogenase Kinase 4 (PDK4), PDK4 (gene 5166); experiment: LTEA_HepaRG_PDK4: Life Technologies and Expression Analysis (LTEA) Assay for Pyruvate Dehydrogenase Kinase 4 (PDK4) using HepaRG (AID 2283525)
Method in brief: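 Readout is qRT-PCR of PDK4 transcript, normalized to three housekeeping genes, with bidirectional fitting against 0.5% DMSO vehicle. Differentiated HepaRG cells were treated 48 h in serum-free induction medium, duplicate wells, eight-point half-log series topping at 100 uM.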

[15] = read-out: succinate dehydrogenase complex iron sulfur subunit B (SDHB), SDHB (gene 6390); experiment: LTEA_HepaRG_SDHB: Life Technologies and Expression Analysis (LTEA) Assay for succinate dehydrogenase complex iron sulfur subunit B (SDHB) using HepaRG (AID 2283528)
Method in brief: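 Readout is SDHB transcript level by qRT-PCR, normalised to three housekeeping genes and fitted bidirectionally against 0.5% DMSO vehicle. Human HepaRG cells were treated for 48 h at up to 100 uM.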

[16] = read-out: Signal transducer and activator of transcription 3 (Homo sapiens) (UniProt P40763); experiment: LTEA_HepaRG_STAT3: Life Technologies and Expression Analysis (LTEA) Assay for Signal transducer and activator of transcription (STAT3) using HepaRG (AID 2283529)
Method in brief: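 STAT3 transcript quantified by qRT-PCR against three housekeeping genes (ACTB, GAPDH, POLR2A), fitted both directions relative to DMSO. HepaRG cultures exposed 48 h to eight half-log concentrations, top 100 uM, 0.5% DMSO, serum-free induction medium.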

[17] = read-out: solute carrier (SLCO1B1), SLCO1B1 (gene 10599); experiment: LTEA_HepaRG_SLCO1B1: Life Technologies and Expression Analysis (LTEA) Assay for solute carrier (SLCO1B1) using HepaRG (AID 2283530)
Method in brief: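 HepaRG, serum-free induction medium, 48 h dosing, 8-pt half-log from 100 uM, 0.5% DMSO vehicle, duplicates. Readout: SLCO1B1 mRNA, qRT-PCR, ACTB/GAPDH/POLR2A normalization; up or down fit vs DMSO.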

[18] = read-out: NAD(P)H dehydrogenase [quinone] 1 (NQO1), NQO1 (gene 1728); experiment: LTEA_HepaRG_NQO1: Life Technologies and Expression Analysis (LTEA) Assay for NAD(P)H dehydrogenase [quinone] 1 (NQO1) using HepaRG (AID 2283526)
Method in brief: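 Transcript induction or suppression is quantified by qRT-PCR in human HepaRG liver cells dosed for 48 hours. Eight half-log concentrations topping at 100 uM are used, with 0.5% DMSO as vehicle and baseline.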

[19] = read-out: Nuclear factor erythroid 2-related factor 2 (Homo sapiens) (UniProt Q16236); experiment: LTEA_HepaRG_NFE2L2: Life Technologies and Expression Analysis (LTEA) Assay for Nuclear factor erythroid 2-related factor 2 (NFE2L2) Transcription Factor using HepaRG (AID 2283527);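 also: TaqMan qRT-PCR transcript level normalised to ACTB GAPDH and POLR2A housekeeping genes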
Method in brief: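 NFE2L2 transcript level was read by qRT-PCR (housekeeping ACTB/GAPDH/POLR2A normalisation) after 48 h chemical treatment of HepaRG in serum-free induction medium. Duplicate 8-point half-log curves, top 100 uM, 0.5% DMSO vehicle; up- or down-regulation fitted against vehicle.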

Measured: AC50

Sequence of Nuclear factor NF-kappa-B p105 subunit (Homo sapiens) (P19838 whole entry, looked up): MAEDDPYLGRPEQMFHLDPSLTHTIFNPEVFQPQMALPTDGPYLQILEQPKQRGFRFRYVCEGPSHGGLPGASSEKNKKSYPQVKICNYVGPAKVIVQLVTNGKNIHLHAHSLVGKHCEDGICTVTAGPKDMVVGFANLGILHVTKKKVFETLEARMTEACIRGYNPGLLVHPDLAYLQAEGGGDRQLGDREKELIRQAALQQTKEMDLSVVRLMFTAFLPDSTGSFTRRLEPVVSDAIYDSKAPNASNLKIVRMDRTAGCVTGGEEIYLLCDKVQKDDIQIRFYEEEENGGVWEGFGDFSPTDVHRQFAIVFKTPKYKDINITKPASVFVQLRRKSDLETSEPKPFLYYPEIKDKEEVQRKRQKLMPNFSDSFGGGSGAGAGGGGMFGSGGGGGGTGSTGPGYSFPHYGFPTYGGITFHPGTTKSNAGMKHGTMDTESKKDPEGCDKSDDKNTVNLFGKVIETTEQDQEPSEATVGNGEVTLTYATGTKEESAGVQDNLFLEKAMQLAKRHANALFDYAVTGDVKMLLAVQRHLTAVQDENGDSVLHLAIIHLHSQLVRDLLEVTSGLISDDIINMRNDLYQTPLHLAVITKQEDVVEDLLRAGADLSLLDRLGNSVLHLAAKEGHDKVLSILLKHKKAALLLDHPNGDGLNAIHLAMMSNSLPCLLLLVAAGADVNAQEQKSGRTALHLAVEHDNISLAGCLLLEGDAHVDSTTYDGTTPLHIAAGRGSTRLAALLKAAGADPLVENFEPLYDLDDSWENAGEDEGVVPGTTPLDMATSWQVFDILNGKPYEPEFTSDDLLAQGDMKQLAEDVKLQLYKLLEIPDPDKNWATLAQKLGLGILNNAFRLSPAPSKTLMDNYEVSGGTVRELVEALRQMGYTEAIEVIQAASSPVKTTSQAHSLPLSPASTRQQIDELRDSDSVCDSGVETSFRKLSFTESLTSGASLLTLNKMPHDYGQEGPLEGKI
Sequence of Signal transducer and activator of transcription 3 (Homo sapiens) (P40763 whole entry, looked up): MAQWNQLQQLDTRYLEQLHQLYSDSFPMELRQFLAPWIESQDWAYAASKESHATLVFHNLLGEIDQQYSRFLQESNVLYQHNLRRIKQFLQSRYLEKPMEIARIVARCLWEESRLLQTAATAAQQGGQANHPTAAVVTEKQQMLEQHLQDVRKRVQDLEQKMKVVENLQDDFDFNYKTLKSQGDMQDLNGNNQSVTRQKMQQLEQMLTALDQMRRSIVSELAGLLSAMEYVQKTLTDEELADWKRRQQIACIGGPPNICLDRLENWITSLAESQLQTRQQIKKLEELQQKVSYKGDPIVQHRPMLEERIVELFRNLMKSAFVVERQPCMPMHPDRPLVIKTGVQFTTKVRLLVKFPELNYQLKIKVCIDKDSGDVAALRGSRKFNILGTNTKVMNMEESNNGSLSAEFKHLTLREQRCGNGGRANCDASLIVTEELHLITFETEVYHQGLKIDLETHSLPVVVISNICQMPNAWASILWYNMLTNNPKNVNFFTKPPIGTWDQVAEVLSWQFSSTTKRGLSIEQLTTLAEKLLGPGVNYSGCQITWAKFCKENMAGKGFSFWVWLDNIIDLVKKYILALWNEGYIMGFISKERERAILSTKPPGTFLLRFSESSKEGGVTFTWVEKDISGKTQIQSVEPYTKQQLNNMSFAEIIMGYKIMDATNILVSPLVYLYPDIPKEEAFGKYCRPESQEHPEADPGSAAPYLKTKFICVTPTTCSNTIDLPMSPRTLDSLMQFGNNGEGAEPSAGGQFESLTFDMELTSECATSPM
Sequence of Nuclear factor erythroid 2-related factor 2 (Homo sapiens) (Q16236 whole entry, looked up): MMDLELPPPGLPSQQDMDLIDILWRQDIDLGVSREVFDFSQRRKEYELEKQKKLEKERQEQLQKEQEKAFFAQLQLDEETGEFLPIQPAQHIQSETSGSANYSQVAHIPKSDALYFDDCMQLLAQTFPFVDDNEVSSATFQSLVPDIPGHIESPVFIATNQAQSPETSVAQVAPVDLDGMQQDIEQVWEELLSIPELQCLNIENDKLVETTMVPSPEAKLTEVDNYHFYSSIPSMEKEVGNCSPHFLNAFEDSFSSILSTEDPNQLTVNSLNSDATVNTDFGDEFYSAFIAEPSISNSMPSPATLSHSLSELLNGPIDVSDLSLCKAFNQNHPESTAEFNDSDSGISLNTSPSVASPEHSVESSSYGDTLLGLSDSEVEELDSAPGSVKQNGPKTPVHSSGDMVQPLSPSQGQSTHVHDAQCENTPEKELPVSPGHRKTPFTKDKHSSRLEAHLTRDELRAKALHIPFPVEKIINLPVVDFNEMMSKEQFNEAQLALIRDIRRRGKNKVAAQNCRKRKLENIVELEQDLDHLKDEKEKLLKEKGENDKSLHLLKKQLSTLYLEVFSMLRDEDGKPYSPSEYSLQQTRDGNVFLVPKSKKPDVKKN

CC[C@H]1CC[C@H](NCc2cc3c(cc2OC)[C@H]2C[C@H]2C(=O)N3C)[C@H](c2ccccc2)N1
active: [5] 50 µM
inactive: [1] | [2] | [3] | [4] | [6] | [7] | MYC, MYC (gene 4609) | [8] | [9] | [10] | [11] | [12] | [13] | [14] | [15] | [16] | [17]

O=C1CCC(N2C(=O)c3ccccc3C2=O)C(=O)N1 (centres undefined)
inactive: [1] | [2] | [3] | [4] | [5] | [6] | [7] | MYC, MYC (gene 4609) | [8] | [9] | [10] | [11] | [13] | [14] | [18] | [15] | [16] | [17]

O=C(CCCCCCCCc1cccnc1)N1CCC(C=C(c2ccccc2)c2ccccc2)CC1
active: [1] 50 µM | [3] 28.5 µM | [4] 22.4 µM | [5] 12.8 µM | [6] 26.5 µM | [7] 31.8 µM | MYC, MYC (gene 4609) 27.4 µM | [8] 86.8 µM | [9] 50 µM | [10] 31.4 µM | [11] 11.7 µM | [13] 24.4 µM | [14] 89.4 µM | [18] 80 µM | [17] 50 µM
inactive: [2] | [15] | [16]

O=C(O)c1cccc(Oc2ccccc2)c1
inactive: [1] | [2] | [3] | [4] | [5] | [6] | [7] | MYC, MYC (gene 4609) | [8] | [9] | [10] | [11] | [12] | [13] | [18] | [15] | [16] | [17]
active: [14] 50 µM

COC(=O)c1c(Cl)c(Cl)c(C(=O)OC)c(Cl)c1Cl
inactive: [1] | [2] | [3] | [4] | [5] | [6] | [7] | MYC, MYC (gene 4609) | [8] | [9] | [10] | [11] | [13] | [14] | [18] | [19] | [15] | [16] | [17]

C=CC(=C)CCC=C(C)C
inactive: [1] | [2] | [3] | [4] | [5] | [6] | [7] | MYC, MYC (gene 4609) | [8] | [9] | [10] | [11] | [13] | [14] | [18] | [19] | [15] | [16] | [17]

C1N2CN3CN1CN(C2)C3
inactive: [1] | [2] | [3] | [4] | [5] | [6] | [7] | MYC, MYC (gene 4609) | [8] | [9] | [10] | [11] | [12] | [13] | [14] | [15] | [16] | [17]
